Laboratory results taken from PubChem BioAssay AID2233 (The Scripps Research Institute Molecular Screening Center, 2010).
This is one part of the list. Calls of active or inactive are those of the source.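 Rule for the calls: active = mean inhibition across replicates above the hit cutoff set in the primary screen (cut at about 15% in these data); inactive = the rest.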

Target: Acyl-protein thioesterase 1 (Homo sapiens) (UniProt O75608)
Experiment: inhibition of human lysophospholipase 1 – biochemical, fluorescence polarization, FP-Rh probe ABPP, counter-screen for PME1 inhibitor project, confirmation (AID 2233);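 note: loss of FP-Rh probe labeling of LYPLA1 seen as lower polarization; 0% = LYPLA1 with DMSO and 100% = wells lacking LYPLA1 enzyme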
Settings: recombinant LYPLA1, FP-Rh probe fluorescence polarization; at 5.9 µM; active compounds read high

Sequence of Acyl-protein thioesterase 1 (Homo sapiens) (O75608 whole entry, looked up): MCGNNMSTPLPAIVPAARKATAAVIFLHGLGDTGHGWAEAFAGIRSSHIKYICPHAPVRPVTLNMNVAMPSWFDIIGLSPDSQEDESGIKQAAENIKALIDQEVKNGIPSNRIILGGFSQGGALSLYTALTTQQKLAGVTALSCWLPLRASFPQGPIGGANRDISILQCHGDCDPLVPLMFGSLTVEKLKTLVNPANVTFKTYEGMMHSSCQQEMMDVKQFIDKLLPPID

Structure (SMILES) | inhibition
Cc1ccc(N2CCN(C3=NC(=O)/C(=C\c4cccs4)S3)CC2)cc1 | 37% (active)
O=C(COc1ccc(Cl)cc1)N1CCN(c2cccc(C(F)(F)F)c2)CC1 | 31.6% (active)
CCOc1ccccc1N1CCN(C(=O)c2ccc3[nH]c(C)c(C)c3c2)CC1 | 29.3% (active)
CSc1c(SCc2ccccc2)cnn(Cc2ccccc2)c1=O | 2.84% (inactive)
O=C(CCn1c(SCC(=O)c2ccccc2)nc2ccccc2c1=O)NCc1ccc(F)cc1 | -4.57% (inactive)
CCCCn1c(N)c(N(CCC(C)C)C(=O)CC2OC(=O)c3ccccc32)c(=O)[nH]c1=O (stereo not drawn) | 0.51% (inactive)
O=C(CN1CCN(c2cccc(Cl)c2)CC1)Nc1ccc(S(=O)(=O)N2CCOCC2)cc1 | 23.3% (active)
Cc1cccc(N2CCN(C(=O)CN(C)S(=O)(=O)c3ccc4c(c3)CCC(=O)N4)CC2)c1C | 26.9% (active)
COc1ccccc1C(=O)NC(CCSC)C(=O)N1CCN(C/C=C/c2ccccc2)CC1 (stereo not drawn) | 19.9% (active)
CN(CCOc1ccccc1)C(=O)c1cc(COc2c(F)cccc2F)on1 | 12.1% (inactive)
Cc1ccc(S(=O)(=O)N2CCC(C(=O)N[C@@H](C)C(=O)NCc3ccco3)CC2)cc1 | 2.78% (inactive)
CCN1CCN(CCNC(=O)c2ccc3c(c2)NC(=O)/C(=C\c2ccc(OC)c(OC)c2)S3)CC1 | 19.4% (active)
COc1ccc(-c2nc(CS(=O)CC(=O)NCc3ccccn3)c(C)o2)cc1 (stereo not drawn) | 16.5% (active)
CCC(=C/c1sc2ccc3ccccc3c2[n+]1C)/C=C1\Sc2ccc3ccccc3c2N1C | 78.8% (active)
C=CCNC(=O)c1sc(SC)cc1-c1ccc(Cl)cc1 | 23.5% (active)
O=C(c1ccc(-c2ccccc2)cc1)C1CCCN(C(=O)c2cncs2)C1 (stereo not drawn) | 30.7% (active)
CCN1C(=O)/C(=C2/Sc3ccccc3N2CCCS(=O)(=O)O)SC1=S | 9.65% (inactive)
COc1ccc(N2CC(C(=O)NCCN3C(=O)S/C(=C\c4cccnc4)C3=O)CC2=O)c(OC)c1 (stereo not drawn) | 1.04% (inactive)
CCOc1ccc(C(=O)NC(=S)Nc2ccc(N3CCOCC3)c(Cl)c2)cc1[N+](=O)[O-] | 24.6% (active)
O=c1[nH]n(-c2ccc([N+](=O)[O-])cc2)c(=O)c2ccccc12 | 17.7% (active)
COc1cccc(NC(=O)N2CCCC2C(=O)NC2CCCCC2)c1 (stereo not drawn) | 2.88% (inactive)
COCCOC(=O)c1sc(=S)n(CCOC)c1N | 13.4% (inactive)
O=c1[nH]n(-c2cccc(Cl)c2)c2ncccc12 | 2.75% (inactive)
